# Measured values from PubChem BioAssay.
# The source made the active and inactive calls.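 The calls were made as follows, unless noted: active = fluorescence slope higher than the sample average by over 3 SD (cut at about -0.22 in these data, passing the limit was not always enough); inactive = the rest.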
# What was measured:
# [1] = inhibitors of TNFa-induced NFkB p65 translocation, primary screen, imaging, HUVEC, MLSMR starter and 10KST1 sets (AID 438;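 active = inhibition above 20% together with a positive visual image hit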;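 also: compound added about 3h40 before a 20 min TNFalpha stimulation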;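 as to inhibition: signal is the nuclear over cytoplasmic p65 intensity ratio per well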); conditions: HUVEC TNFa-induced p65 nuclear translocation; cell count: measured here: nuclei count (cytotoxicity indicator), at 2.08 µM; inhibition: at 2 µM, stronger effect = higher value, 0% TNFa-plus-vehicle, 100% no-TNFa wells
# [2] = inhibitors of mutant huntingtin aggregation, primary screen, imaging, exon1htt(103Q)mCFP cells, high-content imaging (AID 483;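 active = visual image review flags a hit and inhibition of aggregation exceeds 20%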;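 also: compound exposure lasted 3 days before fixation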;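 as to nuclei count: percent of the per-plate median nuclei count of sample wells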); conditions: exon1htt(103Q)mCFP cell line, aggregate imaging, at 2 µM; inhibition of aggregation: stronger effect = higher value; nuclei count: measured here: cell count, toxicity
# [3] = inhibitors of E-selectin induction by TNFa, primary screen, imaging, HUVEC, immunofluorescence, MLSMR starter and 10KST1 sets (AID 487;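 active = visually confirmed hit in the image check and inhibition above 20%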;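 as to inhibition: signal is fraction of cell area covered by stained E-selectin grains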;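 as to nuclei count: 100% = median nuclei count of all wells on the same plate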); conditions: HUVEC TNFalpha-induced E-selectin immunofluorescence imaging, at 2 µM; inhibition: stronger effect = higher value; nuclei count: measured here: cell number, toxicity
# [4] = target: Voltage-gated potassium channel subunit beta-2 (Rattus norvegicus) (UniProt P62483); experiment: KvBeta enzyme negative modulators, primary screen, biochemical, NADPH fluorescence (AID 622); conditions: recombinant KvBeta, 4-cyanobenzaldehyde reduction, at 10 µM, stronger effect = higher value;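 also: slope of raw intensity against log time taken from 70 to 1610 s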
# Voltage-gated potassium channel subunit beta-2 (Rattus norvegicus), sequence (P62483 whole entry, looked up): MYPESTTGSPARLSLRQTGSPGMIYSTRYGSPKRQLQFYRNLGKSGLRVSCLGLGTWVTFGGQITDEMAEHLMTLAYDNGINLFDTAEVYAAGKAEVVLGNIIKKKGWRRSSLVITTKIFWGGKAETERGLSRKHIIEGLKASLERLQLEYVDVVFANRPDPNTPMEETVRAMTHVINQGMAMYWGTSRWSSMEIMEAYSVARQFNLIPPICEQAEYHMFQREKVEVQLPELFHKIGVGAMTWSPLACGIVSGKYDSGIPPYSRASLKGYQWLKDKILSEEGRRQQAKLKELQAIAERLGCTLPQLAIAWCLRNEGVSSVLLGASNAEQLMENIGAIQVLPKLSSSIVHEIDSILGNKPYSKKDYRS
# [5] = target: Voltage-gated potassium channel subunit beta-2 (Rattus norvegicus) (UniProt P62483); experiment: KvBeta positive modulators, primary screen, biochemical, NADPH fluorescence (AID 623;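 active = NADPH fluorescence slope more negative than the mean of all samples by about 3 SD, 99.7% confidence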;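 also: fluorescence intensity change per second fitted from 20 to 320 s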); conditions: Recombinant KvBeta, NADPH fluorescence decrease slope, 10 min; at 10 µM; stronger effect = lower value
# [6] = target: Alpha-2C adrenergic receptor (Homo sapiens) (UniProt P18825); experiment: modulators of alpha2C/GIRK thallium flux, primary screen, cell-based, HEK293 alpha2C/GIRK1/2 (AID 624;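 active = fluorescence slope after compound addition differing from the mean of all screened samples at 99.7% confidence, in either direction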;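 also: slope of fluorescence ratio to pre-addition baseline per second over 15 to 24 s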); conditions: thallium flux BTC fluorescence, at 10 µM, actives lie on both sides
# Alpha-2C adrenergic receptor (Homo sapiens), sequence (P18825 whole entry, looked up): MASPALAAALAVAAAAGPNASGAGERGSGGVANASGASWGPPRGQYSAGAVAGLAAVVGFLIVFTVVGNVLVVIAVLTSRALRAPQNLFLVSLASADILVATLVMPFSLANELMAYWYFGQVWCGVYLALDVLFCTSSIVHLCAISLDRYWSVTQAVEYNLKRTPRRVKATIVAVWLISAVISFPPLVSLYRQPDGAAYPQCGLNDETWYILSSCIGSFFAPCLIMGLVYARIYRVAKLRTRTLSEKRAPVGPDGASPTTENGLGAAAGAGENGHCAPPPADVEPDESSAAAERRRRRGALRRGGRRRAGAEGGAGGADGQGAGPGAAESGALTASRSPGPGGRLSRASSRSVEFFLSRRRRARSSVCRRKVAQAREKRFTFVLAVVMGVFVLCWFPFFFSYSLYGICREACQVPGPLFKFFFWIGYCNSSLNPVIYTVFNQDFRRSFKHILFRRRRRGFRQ
# [7] = inhibitors of Sendai virus-induced IRF3 signaling, primary screen, TLR/RLR signaling modifier project, cell-based, Sendai virus stimulus, luciferase, 10K MLSCN set (AID 602276;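 active = inhibition at or above 50% at 10 µM; inactive = inhibition below 50%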;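 also: firefly luciferase from ISG56 promoter only with Renilla not read in this screen; 0% = Sendai virus plus DMSO and 100% = medium plus DMSO without virus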); conditions: HEK293 RL24 IRF3 luciferase reporter, at 10 µM, stronger effect = higher value
# [8] = inhibitors of poly I:C-induced TLR3 signaling, primary screen, cell-based, poly I:C stimulus, luciferase, 10K MLSCN set (AID 602277;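 active = inhibition of the reporter signal at or above 50%; inactive = inhibition below 50%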); conditions: HEK293-TLR3 RL24 IRF3 luciferase reporter, at 10 µM, stronger effect = higher value
SMILES,cell count [1],inhibition [1],inhibition of aggregation [2],nuclei count [2] [%],inhibition [3],nuclei count [3] [%],fluorescence slope [4],NADPH fluorescence slope [5],slope [6],inhibition [7],inhibition [8]
COc1cccc(C(=O)Nc2cc(C)c3c(=O)oc4ccccc4c3n2)c1,526,0.3% (inactive),9.3% (inactive),93.9,-0.1% (inactive),92.8,-0.429 (inactive),-3.7e-05 (inactive),0.00602 (inactive),10.3% (inactive),22.2% (inactive)
CC1Cn2c(nnc2-c2ccc(F)cc2)S1 (configuration not stated),741,-17.7% (inactive),-26.8% (inactive),119,-40% (inactive),101,-0.583 (inactive),-2.2e-05 (inactive),0.00604 (inactive),-1.17% (inactive),28.5% (inactive)
Cc1ccc(-n2c(=O)c(C#N)cc3c(=O)n4ccccc4nc32)cc1,338,3.6% (inactive),-21.9% (inactive),99.9,-31% (inactive),102,-0.232 (inactive),9.6e-06 (inactive),0.00607 (inactive),5.28% (inactive),26.9% (inactive)
CC(=O)Nc1ccc(S(=O)(=O)Nc2nc3ccccc3nc2N2CCCC2)cc1,369,3.2% (inactive),10.6% (inactive),106,-42.3% (inactive),128,-0.593 (inactive),2.1e-06 (inactive),0.00326 (inactive),20.8% (inactive),21.3% (inactive)
C=C(Cl)COc1ccc2c(C)cc(=O)oc2c1,319,-6.8% (inactive),-0.8% (inactive),71.6,-31.6% (inactive),101,-0.587 (inactive),3.6e-07 (inactive),0.00646 (inactive),-24.5% (inactive),-67.7% (inactive)
O=C(Cc1cccs1)NCc1ccc(F)cc1,458,2.4% (inactive),10.1% (inactive),107,56.1% (active),93.3,-0.408 (inactive),-3.6e-06 (inactive),0.00459 (inactive),-18.8% (inactive),-36.3% (inactive)
OC(CNCC1COc2ccccc2O1)COCc1cccs1 (configuration not stated),615,0.8% (inactive),-9.6% (inactive),105,-133% (inactive),131,-0.568 (inactive),6.2e-06 (inactive),0.00544 (inactive),-3.3% (inactive),2.31% (inactive)
